tim10-1 inh: growth inhibitors of tim10-1 mutant yeast. S. cerevisiae tim10-1 ts strain growth, BacTiter-Glo, 24 h. inhibition, % at 20 µM. hit rate 2.2% among 330,000. AID 463190;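 active means inhibition of at least 40%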;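 further: mutant grown at 25 °C; 0% = DMSO wells with yeast and 100% = wells holding no yeast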
SKKanGAS inh: inhibitors of SKKanGAS S. pyogenes growth in kanamycin (SK-promoter or general growth effect). BacTiter-Glo, 6 h. inhibition, % at 7.5 µM. hit rate 1.3% among 300,000. AID 1662;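 active means mean replicate score, as percent of positive control median, at least 50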;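 further: strain carries kanamycin resistance gene driven by streptokinase promoter and grows in 40 µg/ml kanamycin; loss of luminescence reflects streptokinase promoter inhibition or plain growth inhibition; 0% = median of DMSO wells and 100% = positive control at its reference dose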
tim23-1 inh: tim23-1 yeast growth inhibition | inhibition, % at 20 µM | S. cerevisiae tim23-1 growth, BacTiter-Glo luminescence, 24 h | hit rate 1.3% among 330,000;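 active means growth inhibition of the mutant yeast at or above 50%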;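 further: temperature-sensitive mutant grown at 25 °C; plate controls were DMSO-treated mutant yeast for no effect and medium wells lacking yeast for full effect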
EBI2 antag: antagonists of human EBI2 receptor. P32249. EBI2 beta-arrestin recruitment, luminescence, 7a,25-OHC stimulated. inhibition, % at 5 µM. hit rate 0.81% among 360,000; in the data active means inhibition above about 38%;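 further: enzyme fragment complementation signal reports receptor beta-arrestin coupling in cells; 0% = agonist plus DMSO wells and 100% = wells without agonist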
Target sequence (P32249 whole entry, looked up, the tested form may be a part): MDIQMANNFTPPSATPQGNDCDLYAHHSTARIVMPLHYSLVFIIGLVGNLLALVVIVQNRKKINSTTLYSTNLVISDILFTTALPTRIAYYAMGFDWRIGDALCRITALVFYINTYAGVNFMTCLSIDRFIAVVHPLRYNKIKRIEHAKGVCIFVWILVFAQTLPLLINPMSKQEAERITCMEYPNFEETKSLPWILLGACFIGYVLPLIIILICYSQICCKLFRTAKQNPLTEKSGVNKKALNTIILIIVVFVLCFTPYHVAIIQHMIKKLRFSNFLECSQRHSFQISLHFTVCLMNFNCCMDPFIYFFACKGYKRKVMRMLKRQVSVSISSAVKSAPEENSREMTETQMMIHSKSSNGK
TIM10 inh: TIM10 yeast growth inhibition | S. cerevisiae TIM10 strain growth, BacTiter-Glo luminescence, 24 h | inhibition, % at 10 µM | hit rate 1.4% among 330,000 | AID 463195;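 active means inhibition of 40% or more at the single tested concentration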;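 further: wild-type TIM10 isogenic control strain grown at permissive 25 °C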
PfHsp90 set2: growth inhibition of yeast expressing Plasmodium Hsp90; AID 504621; S. cerevisiae expressing PfHsp90, BacTiter-Glo ATP, 48 h; yeast lacking PDR1 and PDR3 efflux regulators; hit rate 0.32% among 310,000; inhibition, % at 9.4 µM;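 active means every replicate shows inhibition above about 80%, whatever the replicate mean, limit read from the data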;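 further: 0% = DMSO neutral controls and 100% = 20 µM radicicol positive controls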
tim10-1 confirm: tim10-1 yeast growth inhibition, confirmed | shares compounds with tim10-1 inh | AID 463213 | hit rate 56% among 7,400 | S. cerevisiae tim10-1 ts strain growth, BacTiter-Glo, 24 h | inhibition, % at 20 µM;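 active means inhibition of yeast growth at or above a set limit in either of two repeat tests at 20 µM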;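 further: tim10-1 mutant grown at permissive 25 °C to find synthetic lethal compounds; 0% = DMSO yeast wells and 100% = medium wells without yeast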
Active calls of the source: *; . = not tested or not shown. In the library only some 4.7% were active in any assay of this set; here they are far more common.

SMILES	tim10-1 inh	SKKanGAS inh	tim23-1 inh	EBI2 antag	TIM10 inh	PfHsp90 set2	tim10-1 confirm
CCC(OC(=O)CN1C(=O)C(=O)c2ccccc21)C(=O)Nc1ccccc1OC (centres undefined)	13.5	-1.6	16.6	7.1	-6.5	-8.1	.
CCOC(=O)C(C#N)=C1CCC=C(C)C1	.	.	.	-3.1	.	.	.
O=C(COC(=O)c1cc(=O)[nH]c2ccccc12)Nc1ccccc1F	-4.7	.	8.2	12.6	6.0	12.5	.
CS(=O)(=O)N1CCN(c2ccc(NC(=O)c3ccc([N+](=O)[O-])o3)cc2)CC1	.	0.5	.	11.8	.	-11.0	.
COc1ccccc1-c1ccc(/C=C2/C=C(CC(C)C)OC2=O)o1	42.0*	0.8	30.9	1.5	22.0	5.5	35.9*
CCCCNC(=O)C(=O)Nc1cc2c3c(c1)CCC(=O)N3CCC2	43.2*	-2.6	-15.5	-1.1	-30.9	10.6	-34.9
Cc1cccc(C)c1NC(=O)c1csc(COCCO)n1	.	.	.	-7.6	.	.	.
CCCCN(C(=O)C1=COCCO1)c1c(N)n(Cc2ccccc2)c(=O)[nH]c1=O	43.0*	1.3	22.7	-10.2	-1.2	0.4	4.8
Cc1c(C(=O)N2CCN(Cc3ccc4c(c3)OCO4)CC2)sc2ncnc(N3CCN(c4ccccc4F)CC3)c12	41.4*	40.2	19.6	6.7	23.7	-22.0	0.4
CC(Sc1nnc(CNc2cccc3ccccc23)n1-c1ccccc1)C(=O)N/N=C/c1ccco1 (centres undefined)	16.7	5.5	12.4	-1.7	-0.6	-3.3	.
Cc1nc2cc(C(=O)N3c4ccccc4CC3C)ccc2s1 (centres undefined)	43.0*	3.2	31.4	-6.1	8.2	2.8	8.7
Cc1ccc(-c2nnnn2-c2ccc(C)cc2)cc1	32.8	-13.7	45.5	6.1	27.0	-22.1	.
NS(=O)(=O)c1ccc(NC(=O)COC(=O)CCc2ccc(S(=O)(=O)N3CCOCC3)cc2)cc1	-7.1	-9.1	7.8	-0.9	-5.0	-19.2	.
O=C(Cc1n[nH]c(=O)c2ccccc12)OCC(=O)c1ccc(OC(F)F)cc1OC(F)F	-5.6	1.0	6.9	-4.8	1.9	12.8	.
Cc1cccc(CN2C(=O)/C(=C\c3ccc(C(=O)NCCN4CCOCC4)cc3)Sc3ccccc32)c1	42.0*	7.3	35.0	-5.7	10.5	41.1	9.7
CC(C)OC(=O)c1ccc2nc3ccccc3nc2c1	40.6*	14.5	20.4	-2.4	1.8	-101.7	10.7
CCCCc1ccc(NC(=S)NCc2ccc(OC)cc2)cc1	45.7*	-11.3	24.8	-0.1	33.6	-6.0	-16.2
COC(=O)CS(=O)(=O)c1nnc([C@H](Cc2ccccc2)NC(=O)OC(C)(C)C)o1	43.7*	-2.2	23.2	-2.2	18.4	-33.5	37.7*
CC(=O)Nc1cccc(-c2ccnc3c2CC(C(=O)NCc2ccc(N(C)C)cc2)O3)c1 (centres undefined)	.	.	.	-6.4	.	.	.
CC(=O)NC(=S)Nc1ccc(NC(=O)COc2ccc(C(C)C)cc2)cc1	21.9	-2.7	10.5	-10.5	24.9	7.9	.
CCC1CCCCN1C(=O)CSc1nnc(CNC(=O)COc2ccc(Cl)cc2)o1 (centres undefined)	40.2*	-4.1	26.1	0.7	23.8	22.7	19.9
CCCCN1C(=O)C2(NNc3ccccc3O2)c2ccccc21 (centres undefined)	42.9*	10.9	33.0	12.9	31.2	5.9	19.2
O=C(c1cccs1)N1CCN=C1SCc1cccnc1	24.8	-1.1	12.7	-5.2	-7.5	8.4	.
NC(=O)C1CCN(C(=O)/C=C/c2cccc(Br)c2)CC1	-12.7	0.2	6.4	11.7	6.4	-1.9	.
COc1ccccc1CN1C[C@@H]2C[C@@H](c3[nH]c4c(C)cccc4c3C)N3CCC[C@@]23C1=O	21.2	4.7	18.7	2.4	15.7	.	.
SMILES	tim10-1 inh	SKKanGAS inh	tim23-1 inh	EBI2 antag	TIM10 inh	PfHsp90 set2	tim10-1 confirm
CCCn1nnc(NC(=O)c2cccc(OCc3ccccc3)c2)n1	43.8*	-7.0	31.6	-10.9	29.0	-17.6	36.0*
COCC(=O)Nc1nc2ccccc2s1	-12.8	5.4	5.1	-4.7	1.3	-19.6	.
COc1cccc(C=C2SC(=S)NC2=O)c1	.	.	.	-2.2	.	-21.6	.
N/C(=N\OC(=O)CCC1CCCC1)c1ccc([N+](=O)[O-])cc1	60.5*	-0.4	29.9	-0.7	17.9	-67.6	57.9*
Cc1ccc(NC(=S)Nc2ccc(Cl)c(Cl)c2)c(OC(F)F)c1	60.8*	1.7	47.6	8.1	32.4	11.8	38.5*
Clc1ccc(-n2nnnc2CN2CCOCC2)cc1Cl	20.2	-4.6	5.2	-5.8	-13.7	-0.6	.
Cc1ccc(CNC(=O)C2(S(=O)(=O)c3ccccc3)CC=CC2)cc1	9.1	0.3	12.2	-4.0	10.3	-28.2	.
COc1ccc(Nc2nnc(SCC3CCCO3)s2)cc1 (centres undefined)	45.8*	-1.5	29.0	18.8	10.9	-36.7	14.1
Cc1ccccc1NC(=O)COC(=O)/C=C/c1cccc(C(F)(F)F)c1	10.8	6.3	-3.6	-20.4	-12.0	31.1	.
c1ccc(CCC2CCCCN2Cc2nc(C3CC3)no2)cc1 (centres undefined)	23.7	19.6	14.4	4.2	0.7	10.7	.
COc1ccc(/C=C/C(=O)c2cc(F)ccc2OC(=O)c2ccccc2C)cc1OC	41.4*	-15.4	29.8	-1.7	20.4	-15.0	20.0
COc1ccc(/C=C/c2nc3ccccc3c(=O)o2)cc1	28.8	13.6	28.0	18.5	22.1	26.7	.
COc1ccccc1N1CCN(C(=O)CCCN2C(=O)c3cccc4cccc(c34)C2=O)CC1	44.7*	2.5	31.2	-12.0	27.6	-19.1	26.5
CCC1=NN2C(=N)/C(=C\c3cccn3-c3cccc(Cl)c3)C(=O)N=C2S1	46.2*	35.8	36.5	-16.6	34.9	7.3	37.2*
Cc1c(C(=O)NC2CCCc3ccccc32)oc2ccccc12 (centres undefined)	44.6*	45.6	30.6	5.7	35.4	-32.9	38.4*
Cc1cc(OCC(=O)N2CCc3ccccc3C2)c(C)cc1Br	-6.0	38.5	24.6	10.8	-2.0	-21.4	.
Clc1ccccc1-c1nn2c(-c3ccccn3)nnc2s1	40.2*	8.6	30.4	-11.2	11.5	.	39.8*
Oc1ccc(NCc2ccccc2OCc2ccccc2)cc1	7.5	14.4	31.7	13.9	23.3	-15.6	.
S=c1[nH]nc(Nc2ccc(Cl)cc2)s1	40.4*	6.7	22.3	-8.6	29.4	-12.6	34.2*
O=S(=O)(NCc1ccco1)c1ccc2c(c1)Cc1ccccc1-2	45.1*	-8.4	25.8	-0.3	34.4	.	34.8*
Cc1ccc(S(=O)(=O)NCc2ccco2)cc1C	3.2	3.8	-4.9	-2.1	4.7	8.9	.

Source: PubChem (several laboratories)
